28 molecules from PubChem BioAssay (EPA / NIEHS) can be followed below.

One may read the AC50 as the midpoint of the concentration-response curve, whichever way the signal moves.

Active and inactive are the calls of the source. How the source made its calls: active means hit-call score of the fitted dose curve at least 0.9, where 1 is the maximum; inactive means score below 0.9.

Sequence of Cellular tumor antigen p53 (Homo sapiens) (P04637 whole entry, looked up): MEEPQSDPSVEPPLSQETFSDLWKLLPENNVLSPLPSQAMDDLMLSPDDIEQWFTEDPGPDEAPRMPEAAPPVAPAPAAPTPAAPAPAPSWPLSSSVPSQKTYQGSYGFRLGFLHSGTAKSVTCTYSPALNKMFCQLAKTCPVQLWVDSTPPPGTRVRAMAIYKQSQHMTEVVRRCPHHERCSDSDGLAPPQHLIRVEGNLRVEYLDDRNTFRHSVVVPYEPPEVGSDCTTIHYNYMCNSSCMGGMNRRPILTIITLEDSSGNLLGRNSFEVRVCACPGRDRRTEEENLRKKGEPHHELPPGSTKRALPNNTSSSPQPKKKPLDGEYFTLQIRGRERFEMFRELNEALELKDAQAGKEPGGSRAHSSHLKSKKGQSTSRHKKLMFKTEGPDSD

Read-out in the test: Cellular tumor antigen p53 (Homo sapiens) (UniProt P04637)
The test is described as follows: LTEA_HepaRG_TP53: Life Technologies and Expression Analysis (LTEA) Assay for Tumor Protein P53 (TP53) using HepaRG (AID 2283537). To be noted: mRNA level, 48 h; actives raise or lower the signal. As to the method: LTEA_HepaRG is a cell based, multiplexed-readout assay that uses HepaRG, a human liver cell line, with measurements taken at 48 hours after chemical dosing on a 96-well plate.LTEA_HepaRG_TP53 is one of 102 assay component(s) measured in the LTEA HepaRG cell culture assay. It is a marker of Oxidative Stress.Data from the assay component LTEA_HepaRG_TP53 was analyzed into 1 endpoint. This assay endpoint, LTEA_HepaRG_TP53, was analyzed with bidirectional fitting relative to DMSO as the negative control and baseline of activity. Using a type of inducible reporter, measures of mRNA induction for gain or loss-of-signal activity can be used to understand regulation of transcription factor activity. To generalize the intended target to other relatable targets, this assay endpoint is annotated to the dna binding intended target family, where the subfamily is tumor suppressor.
A total of 1060 chemcials from the ToxCast library were tested in eight-point concentration-response experiments. Cell culture and cytotoxicity assays were conducted at Thermo Fisher Scientific's Custom Services facility (Madison, WI). A single lot of human HepaRG cells (Thermo Fisher Scientific, Frederick, MD) was used for the cell culture experiments. 96-well format collagen type I coated plates of human HepaRG cells were prepared using established methods. Briefly, cryopreserved HepaRG cells were thawed, plated at a density of approximately 100,000 cells/well in HepaRG Thaw, Plate, and General Purpose media (HPRG770, Thermo Fisher Scientific), and incubated for 48 hours. 0.5% DMSO was selected as vehicle control to balance the requisite need of DMSO in HepaRG cultures to maintain differentiation (for example, baseline metabolism, proportions of hepatocytes vs. cholangiocytes), while enabling further hepatic receptor pathway activation (for example, PXR and CAR) in response to chemical exposure. 48 hours after plating, the culture medium was replaced with HepaRG Serum-Free Incudtion Media. Cells were exposed to each test chemical in duplicate and maintained in CO2 incubators for another 48 hours. Chemical plates were thawed to room temperature and 200x concentrations of treatment groups were prepared. 8-point conentration-reponse curves were made with the highest exposure at 100 uM, followed by half-log dilutions, all in 0.5% DMSO. Each test plate contained variouse controls, induction positive controls (1mM phenobarbital), cytotoxicity positive controls ([…] aflatoxin B1), vehicle controls (0.5% DMSO), and total lysis controls (0.5% DMSO). Cell morphology images were taken using an Essen IncuCyte FLR automated microscope, with six 96-well plates imaged in about 24 minutes. Images were captured and exported and JPEG files. Spent culture media was transfered to black-well plates for the LDH assay, and remaining media was sorted at -80 C for later use. Cells were treated with RLT buffer and frozen until shipped for gene expression analysis. Total RNA was isolated from the cell suspension in 75 uL of Buffer RLT (Qiagen, Germantown, MD 20874) by Quintiles/Expression Analysis (Durham, NC) using a custom isolation procedure. Total RNA from each plate well was transferred to a preamplification plate. Fluidigm's 96.96 Dynamic ArrayTM (Fluidigm, Amsterdam, the Netherlands) technology was used for gene expression analyses by quantitative reverse transcription polymerase chain reaction (qRT-PCR, performed by Quintiles/Expression Analysis, Durham, NC)89. Standard TaqManTM Assays (Applied Biosystems/ThermoFisher Scientific, Foster City, CA) were used to assess the expression of 93 genes selected based on their selectivity and sensitivity to important hepatic receptors known to be modulated by environmental chemicals; importance in human hepatocyte functionality; and hepatotoxicity. […]
With `c1nc[nH]n1`, the outcome was inactive.

As to `c1ccc2c(c1)Nc1ccccc1S2`, the molecule was classed as inactive. Still for that read-out and setting: as for `c1ccc(OP(Oc2ccccc2)Oc2ccccc2)cc1`, the entry is “inactive”; as for `CC(C)(C)c1ccc(O)cc1`, “inactive”; as for `Cc1cccc(N)c1`, “inactive”. Same read-out and setting: as for `O=P1(N(CCCl)CCCl)NCCCO1` (stereo not drawn), the entry is “inactive”; as for `c1cc2c3c(cccc3c1)CC2`, “inactive”. Same read-out and setting: the same measure for `CC(Cc1ccc(OCC(=O)O)cc1)NCC(O)c1csc(C(F)(F)F)n1` (stereo not drawn): “inactive”.

In the case of `ClC(Cl)(Cl)c1ccccc1`, the molecule was classed as inactive.

For the molecule `CCC(C)(C)c1ccc(O)cc1`, the molecule was called inactive.

Turning to `CCOc1ccc(C(C)(C)COCc2cccc(Oc3ccccc3)c2)cc1`, the molecule was classed as inactive. As to `ClC1=C(Cl)C2(Cl)C3C(Cl)C(Cl)CC3C1(Cl)C2(Cl)Cl` (stereo not drawn), the result was inactive.

For `O=P(Oc1ccccc1)(Oc1ccccc1)Oc1ccccc1`, the concentration at half-maximal activity (AC50) is 50 µM (active).

With `CC(C)(C)OOC(C)(C)C`, the call was inactive.

For `CCCCN(CCCC)N=O`, the molecule was classed as inactive. The same measure, in the same setting: the same measure for `Cc1ccc(O)cc1C`: “inactive”; for `CCC1(c2ccccc2)C(=O)N=C(O)NC1=O` (stereo not drawn): “inactive”.

Consider `Cc1ccc(N)cc1N`, for which the outcome was inactive. Take `CCCN(CCC)c1c([N+](=O)[O-])cc(C(C)C)cc1[N+](=O)[O-]`: the AC50 is 0.322 µM (active).

For the molecule `OCC1CO1` (stereo not drawn), the call was inactive.

Take `[N-]=[N+]=[N-]`: the concentration at half-maximal activity (AC50) was 81.9 µM (active).

Consider `CCOS(=O)(=O)OCC`, for which the call was inactive. Regarding `O=C(O)C1C(C(=O)O)C2(Cl)C(Cl)=C(Cl)C1(Cl)C2(Cl)Cl` (stereo not drawn), the result was inactive. On the same count and under the same terms, as for `O=[N+]([O-])c1ccccc1`, the entry is “inactive”; as for `Nc1ccc(Cl)cc1`, “inactive”; as for `CCOC(=O)c1ccccc1C(=O)OCC`, “inactive”. On the same count and under the same terms, the same measure for `CCN(CC)c1ccccc1`: “inactive”; for `Nc1ccc2ccccc2c1`: “inactive”.
